Screening data deposited in PubChem by National Center for Advancing Translational Sciences (NCATS).
Shown are actives, neighbours in structure and some others; about 19% of the full set was active somewhere.
HT1080 IDH1KD tx – kills HT-1080 cells with IDH1 knockdown | HT-1080 IDH1 knockdown viability, ATP luminescence, 48 h | Potency, µM (titrated, usually from 46.1 µM), most hits filed as cytotoxic | 2% of 360,000 active | AID 686971
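Luminescent ATP read-out (CellTiter-Glo, 10 min at room temperature) after 48 h compound exposure at 37 °C gave viability of IDH1-knockdown HT-1080 cells. Activity was normalised to DMSO and cell-free wells, then fitted as concentration-response curves.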
HT1080NT lethal – kills 2HG-producing HT-1080-NT fibrosarcoma cells. HT-1080-NT fibrosarcoma viability, CellTiter-Glo ATP luminescence, 48 h. 1.6% of 360,000 active. AID 686970. Potency, µM (doses to about 46.1 µM), hits mostly cytotoxic;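 also: NT is the 2HG producing partner of a matched IDH1 knockdown line; nearly all actives have a fitted effect of over 55% in size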
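Toxicity toward the 2HG-producing NT line was scored as %Activity, normalised to DMSO and no-cell wells, from CellTiter-Glo luminescence after 48 hours' treatment.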
TDP1 cell CPT – DT40-hTDP1 cell growth loss with CPT. AID 686979. chicken DT40 Tdp1-/-;hTDP1 cells + 20 nM CPT, ATP luminescence, 48 h. Potency, µM (doses to about 46.2 µM), usual class: inhibitors. 12% of 420,000 active; also: nearly all actives have a fitted effect of over 55% in size
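Cell growth measured by CellTiter-Glo luminescence after a minimum 48 h, 37 C compound exposure with 20 nM CPT in Tdp1-knockout DT40 cells stably expressing hTDP1, seeded 400/well; qHTS titration format.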
IL-1B inflam inh – inhibitors of inflammasome signaling (IL-1 beta secretion) | activity change, % at 57.5 µM | THP-1 LPS/ATP IL-1B secretion, AlphaLISA, 16 h; active compounds read low | 4.7% of 360,000 active; in the data active = activity change below about -50%; inconclusive = mostly about -30% to -49%
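THP-1 cells pretreated 1 hr with compounds (up to 57.5 uM final), then stimulated with LPS (250 ng/mL final) plus ATP (1.25 mM final); secreted IL-1B measured by AlphaLISA after 16 hr, decreased signal indicating inhibition.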
DT40 TDP1 no CPT – qHTS for Inhibitors of human tyrosyl-DNA phosphodiesterase 1 (TDP1): qHTS in cells in absence of CPT; DT40 Tdp1-/- hTDP1 cells, no CPT, ATP luminescence, 48 h; Potency, µM (highest dose often 46.2 µM), actives largely listed as inhibitors; 15% of 420,000 active; also: nearly all actives have a fitted effect of over 55% in size
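Luminescent ATP content (CellTiter-Glo) served as the growth readout. Knockout chicken DT40 cells expressing human TDP1 were exposed to compounds without camptothecin for a minimum 48 hr at 37 °C.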
uPA generation – cell surface uPA generation inhibition. cell surface uPA generation assay, qHTS. 0.31% of 330,000 active. Potency, µM (top dose mostly 38.3 µM), usual class: inhibitors; active = well fitted inhibition curve with a large enough effect; inconclusive = small, poorly fitted or top-dose-only effect; inactive = no such curve, though single readings can be large or run the other way; tested in mouse RAW 264.7 cells; also: nearly all actives have a fitted effect of over 55% in size
Of the large screens only hits and unclear results are named; the others gave an inactive call. Unless noted, calls follow the shape of the dose curve; as a rule, active = well fitted curve in the direction sought with a large enough effect; inconclusive = small, poorly fitted or top-dose-only effect, or another doubt; inactive = no such curve, though single readings can be large; an effect the other way counts as inactive or inconclusive.

CCOC(=O)Cn1cc(/C=C(/C#N)C(=O)NC(C)C)c2ccccc21	none
O=[N+]([O-])CC(c1ccccc1)c1c[nH]c2ccccc12 (configuration not stated)	HT1080 IDH1KD tx 15µM, HT1080NT lethal inconclusive, TDP1 cell CPT 7.3µM, DT40 TDP1 no CPT 5.8µM, uPA generation inconclusive
Nc1c(C(=O)Nc2ccccc2)sc2nc(-c3ccco3)ccc12	HT1080 IDH1KD tx inconclusive, TDP1 cell CPT 23.1µM, DT40 TDP1 no CPT 18.4µM
C[C@@H]1CN([C@H](C)CO)C(=O)CCCn2nncc2CO[C@H]1CN(C)S(=O)(=O)c1ccccc1F	none (no result: uPA generation)
O=C(Nc1nnc(N2CCCC2)s1)Nc1cc(F)ccc1F	none (no result: HT1080 IDH1KD tx, HT1080NT lethal, IL-1B inflam inh, uPA generation)
Nc1nc(NCc2ccc(F)cc2)c2[nH]cnc2n1	none (no result: HT1080 IDH1KD tx, HT1080NT lethal, IL-1B inflam inh, uPA generation)
O=C(Nc1ccc(Cl)cc1)C1CCCN(c2ncnc3c2nc2n3CCCCC2)C1 (configuration not stated)	HT1080 IDH1KD tx inconclusive, HT1080NT lethal inconclusive, TDP1 cell CPT 23.1µM, IL-1B inflam inh -59.4, DT40 TDP1 no CPT 18.4µM
N#C/C(=N\Nc1ccc(Cl)c(Cl)c1)C(=O)C1CC1	HT1080 IDH1KD tx 2.9µM, HT1080NT lethal inconclusive, TDP1 cell CPT 21µM, IL-1B inflam inh inconclusive, DT40 TDP1 no CPT 6.5µM
O=C(NCCCN1CCN(c2ccccc2F)CC1)c1ccc2nc(CCc3ccccc3)oc2c1	TDP1 cell CPT 21µM, DT40 TDP1 no CPT 15µM (no result: HT1080 IDH1KD tx, HT1080NT lethal, IL-1B inflam inh, uPA generation)
O=C(c1ccc(S(=O)(=O)Nc2ccccc2)cc1)N1CCC1	TDP1 cell CPT inconclusive
Cc1nn(C(C)C(=O)NC2CCC(C)CC2)c(=O)c2cc3sccc3n12 (configuration not stated)	TDP1 cell CPT 14.6µM, DT40 TDP1 no CPT inconclusive (no result: HT1080 IDH1KD tx, HT1080NT lethal, IL-1B inflam inh, uPA generation)
N[C@H](CO)Cc1cnc[nH]1	none (no result: HT1080 IDH1KD tx, HT1080NT lethal, IL-1B inflam inh, uPA generation)
CSc1nc(C)nc(N/C=C(\C#N)S(=O)(=O)c2ccccc2Cl)n1	none
CCN1CCN(CC(=O)c2c(C)n(C)c3ccc(OC)cc23)CC1	none
CC(=O)Nc1ccc(S(=O)(=O)NCc2ccncc2)cc1	TDP1 cell CPT 9.2µM, DT40 TDP1 no CPT 9.2µM
COc1ccc(C(C)(NC(C)=O)c2nc(-c3cccc(C(=O)O)c3)cs2)cc1 (configuration not stated)	none (no result: uPA generation)
OC1(c2ccc(Cl)cc2)CN(c2ccccc2)C2=[N+]1CCS2 (configuration not stated)	HT1080 IDH1KD tx inconclusive, IL-1B inflam inh -78, DT40 TDP1 no CPT inconclusive
O=C(Nc1csc([N+](=O)[O-])c1)Nc1ccccc1Cl	HT1080 IDH1KD tx inconclusive, HT1080NT lethal inconclusive, TDP1 cell CPT 21µM, IL-1B inflam inh -98, DT40 TDP1 no CPT 23µM
COc1ccc(N2CCN(C(=O)c3cc(S(=O)(=O)N4CCC(C)CC4)cn3C)CC2)cc1	TDP1 cell CPT 23µM, DT40 TDP1 no CPT 21µM (no result: HT1080 IDH1KD tx, HT1080NT lethal, IL-1B inflam inh, uPA generation)
CCN1CCN(CCNC(=O)c2ccc(/C=C3/Sc4ccccc4N(Cc4cccc(Cl)c4)C3=O)cc2)CC1	HT1080 IDH1KD tx inconclusive, HT1080NT lethal 15µM, TDP1 cell CPT 18µM, IL-1B inflam inh -99, DT40 TDP1 no CPT 18µM
Cc1cccc(-c2nnc3n(CCc4ccccc4)c(=O)c4ccccc4n23)c1	TDP1 cell CPT inconclusive, DT40 TDP1 no CPT 26µM (no result: HT1080 IDH1KD tx, HT1080NT lethal, IL-1B inflam inh, uPA generation)
CCCCCCCCCCOCC(O)CN (configuration not stated)	TDP1 cell CPT 6.68µM, DT40 TDP1 no CPT 6.68µM (no result: HT1080 IDH1KD tx, HT1080NT lethal, IL-1B inflam inh, uPA generation)
CC(NC(=O)COC(=O)/C(=C/c1cccs1)c1cccs1)c1ccccc1 (configuration not stated)	TDP1 cell CPT inconclusive, DT40 TDP1 no CPT 18.4µM
